The text below walks through data of ChEMBL document CHEMBL3988442, “University of Dundee, Small-Polar-MMV Screening Library” (2021).

One assay addresses T1, Arginase-2, mitochondrial (Homo sapiens) (UniProt P78540).
T1 sequence (whole entry): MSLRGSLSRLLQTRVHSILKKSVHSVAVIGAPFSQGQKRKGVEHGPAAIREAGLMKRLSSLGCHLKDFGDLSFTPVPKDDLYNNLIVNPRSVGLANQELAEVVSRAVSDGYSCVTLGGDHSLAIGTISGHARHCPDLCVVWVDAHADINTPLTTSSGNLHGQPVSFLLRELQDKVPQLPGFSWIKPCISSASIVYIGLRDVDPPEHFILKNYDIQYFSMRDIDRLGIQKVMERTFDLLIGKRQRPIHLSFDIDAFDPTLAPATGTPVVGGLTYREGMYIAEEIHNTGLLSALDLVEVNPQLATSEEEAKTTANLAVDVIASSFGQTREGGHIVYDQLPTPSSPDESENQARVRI
The assay can be described thus: in vitro enzyme assay to detect the production of urea directly proportional to the activity of Arginase II. The conditions noted are these: 33.3 µM. Also on record: scale not given: in the data most compounds retested in dose-response had high values. Type of assay: functional.
Take `CCOC(CC)C(=O)NCCC(=O)N1CCN(c2ncccn2)CC1` (centres undefined): the Percent Effect was found to be 0%.

`CN(Cc1ccsc1)C(=O)c1cc2c([nH]c1=O)CCCC2=O`: the Percent Effect was -0.185%.

Take `CC(C)CCN1CN=C(NS(=O)(=O)c2ccc(F)cc2)NC1`: the Percent Effect is -9.33%.

Turning to `COCCN1C[C@@H]2CCCO[C@@H]2[C@H](N(C)Cc2ccco2)C1`, the Percent Effect was 50.6%.

Take `CN(Cc1cnn(C)c1)C(=O)NC1CCN(c2ncccn2)CC1`: the Percent Effect is -0.356%.

With `Cc1nc(C2CCCN2CC(=O)N2CCCc3ccccc32)no1` (centres undefined), the Percent Effect amounted to 3.45%.

The next assay addresses T2, Proteasome subunit beta (Trypanosoma cruzi) (UniProt O96673).
T2 sequence (whole entry): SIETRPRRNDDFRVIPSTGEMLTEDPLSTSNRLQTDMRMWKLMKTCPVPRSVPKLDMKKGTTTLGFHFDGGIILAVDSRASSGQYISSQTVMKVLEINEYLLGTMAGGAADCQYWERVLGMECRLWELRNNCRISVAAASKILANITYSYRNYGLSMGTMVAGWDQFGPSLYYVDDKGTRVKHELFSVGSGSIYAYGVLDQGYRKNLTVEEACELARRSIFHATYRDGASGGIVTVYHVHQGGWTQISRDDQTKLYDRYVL
Description: Trypanosoma cruzi proteasome chymotrypsin-like activity (TcProtChymo) assay. It counts as functional. Also on record: scale not given: in the data most compounds retested in dose-response had high values. Conditions: 9.37 µM.
As for `O=C(NCC1CC1)[C@@H]1CCO[C@@H]2CCN(Cc3ccco3)C[C@H]21`, the Percent Effect was -1.2%.

On to `CC(C)Nc1ncnc2c1CCN(C(=O)c1ccncc1F)CC2`, for which the Percent Effect amounted to 17.2%.

Regarding `Cc1nc[nH]c1CN1C[C@@H]2CC[C@H](C1)N(C(=O)CCNS(C)(=O)=O)C2`, the Percent Effect was 3.33%.

Take `O=C(N[C@@H]1CN(c2ncccn2)C[C@@H]2CCCO[C@@H]21)c1cnccn1`: the Percent Effect worked out at 7.18%.

Regarding `CNc1cncc(C2CCCN2Cc2ccccn2)n1` (centres undefined), the Percent Effect is 29.5%.

As to `Fc1ccc2[nH]c(C3CCCN3CCc3ccccn3)nc2c1` (centres undefined), the Percent Effect is 18.6%.

`CS(=O)(=O)NCc1cn2c(n1)CN(C(=O)c1ccc[nH]1)CC2`: the Percent Effect was found to be 5.2%.

Regarding `O=C(CCNS(=O)(=O)c1ccccc1)NCc1ccoc1`, the Percent Effect came out at 12%.

For `O=C(NCc1ccc(-n2cncn2)nc1)c1ccoc1`, the Percent Effect stood at 0.901%.

Turning to `Cn1ccnc1CN1CCC2(CC(=O)N(c3cccc(F)c3)C2)C1` (centres undefined), the Percent Effect was found to be 14.8%.

With `CC(C)c1nc2n(n1)CC(NCc1nc(-c3cccnc3)no1)CC2` (centres undefined), the Percent Effect came to 11.1%.

Take `O=C(NCc1nnc2n1CCCC2)N1CCc2ccccc2C1`: the Percent Effect came to 4.63%.

`Cc1oc(C)c(C(=O)N2CCCN(Cc3cscn3)CC2)c1C`: the Percent Effect was -1.37%.

`COc1c(CNC2CCN(C(=O)C3CC3)CC2)c(C(C)C)nn1C`: the Percent Effect is -0.0846%.

Consider `CN(C)C(=O)c1ccc(CNC(=O)NCCN(C)C2CCCC2)cc1`, for which the Percent Effect worked out at 5.41%.

Consider `CC(C(=O)N1CCCN(Cc2ccc(C#N)cc2)CC1)n1ccnc1` (centres undefined), for which the Percent Effect turned out to be 17.2%.

On to `CCOc1ccccc1C(CC(=O)Nc1ccc(C)cn1)NC(C)=O` (centres undefined), for which the Percent Effect came out at 4.34%.

Take `CC(C)COC(C)C(=O)NCc1ccc(OC(C)C)nc1` (centres undefined): the Percent Effect was determined as 11.1%.

`O=C(CNCCn1cccn1)NCC1(c2ccccc2)CC1`: the Percent Effect was -3.96%.

Regarding `O=C(NC1CCC1)[C@@H]1C[C@@H]2CCN(Cc3cccs3)C[C@@H]2O1`, the Percent Effect turned out to be 7.67%.

Turning to `CN(C)CC1(O)CCN(S(=O)(=O)c2ccc(F)cc2)C1` (centres undefined), the Percent Effect is 17.3%.

As to `Cc1ncsc1-c1nnc(C2CCN(Cc3ccc(F)cc3)CC2)o1`, the Percent Effect was found to be 1.25%.

In the case of `Cc1ncc(CN(C)CC2CCCN2c2cccnn2)s1` (centres undefined), the Percent Effect was 25.6%.

`CN(C)CCn1c(=O)oc2ccc(NC(=O)CC(C)(C)C)cc21`: the Percent Effect came to 7.67%.

Take `O=C(NCC(O)c1ccccc1Cl)c1cccc(-n2cnnn2)c1` (centres undefined): the Percent Effect amounted to 14.2%.

As to `COCC(NC(=O)c1cnn(C)c1)c1cccc(C(F)(F)F)c1` (centres undefined), the Percent Effect amounted to 7.28%.

Take `CC(C)c1nc(C2CCCN2Cc2ccno2)no1` (centres undefined): the Percent Effect is -1.52%.

On to `CN1CCN(Cc2cscn2)CC(C(=O)N(C)C)C1` (centres undefined), for which the Percent Effect was 3.44%.

As for `N#Cc1ccc(CN2CCN(C(=O)C3CCC3)[C@@H]3CS(=O)(=O)C[C@@H]32)cc1`, the Percent Effect stood at 8.98%.

In the case of `O=C(NC1CC1)[C@@H]1CCO[C@@H]2CCN(Cc3ccsc3)C[C@H]21`, the Percent Effect was 17.5%.

On to `COC1CCN(C(=O)c2c(Cl)c3ccccc3n2C)CC1`, for which the Percent Effect amounted to 16.2%.

As to `OC(CN1CCOCC1)c1ccc(OC(F)(F)F)cc1` (centres undefined), the Percent Effect amounted to 4.32%.

For `CCOCCN1CCN(Cc2nc(C3CC3)no2)CC1CC` (centres undefined), the Percent Effect was 9.41%.

Regarding `CCOC(CC)C(=O)NCCC(=O)N1CCN(c2ncccn2)CC1` (centres undefined), the Percent Effect is 7.19%.

As for `CN(Cc1ccsc1)C(=O)c1cc2c([nH]c1=O)CCCC2=O`, the Percent Effect was 16.5%.

In the case of `CC(C)CCN1CN=C(NS(=O)(=O)c2ccc(F)cc2)NC1`, the Percent Effect is 9.61%.

For the compound `COCCN1C[C@@H]2CCCO[C@@H]2[C@H](N(C)Cc2ccco2)C1`, the Percent Effect was 11%.

For the compound `CN(Cc1cnn(C)c1)C(=O)NC1CCN(c2ncccn2)CC1`, the Percent Effect is 6.25%.

For the compound `Cc1nc(C2CCCN2CC(=O)N2CCCc3ccccc32)no1` (centres undefined), the Percent Effect is 0%.

For another assay, the species on record is Homo sapiens. Description: To identify inhibition of the IFN signalling (Jak-Stat) pathway via expression of an eGFP reporter gene under the control of an IFN-stimulated response element (ISRE) containing MxA promoter. Type of assay: functional. Further details: scale not given: direction of the effect not stated beside the values. The conditions noted are these: 30 µM. On the technique in general: A reporter such as luciferase makes a cellular process visible.
Consider `O=C(NCC1CC1)[C@@H]1CCO[C@@H]2CCN(Cc3ccco3)C[C@H]21`, for which the Percent Effect worked out at 5.41%.

Regarding `CC(C)Nc1ncnc2c1CCN(C(=O)c1ccncc1F)CC2`, the Percent Effect was found to be 4.19%.

For `Cc1nc[nH]c1CN1C[C@@H]2CC[C@H](C1)N(C(=O)CCNS(C)(=O)=O)C2`, the Percent Effect is -7.69%.

Take `O=C(N[C@@H]1CN(c2ncccn2)C[C@@H]2CCCO[C@@H]21)c1cnccn1`: the Percent Effect is 10.6%.

In the case of `CNc1cncc(C2CCCN2Cc2ccccn2)n1` (centres undefined), the Percent Effect was -2.5%.

Regarding `Fc1ccc2[nH]c(C3CCCN3CCc3ccccn3)nc2c1` (centres undefined), the Percent Effect is -28.3%.

For the compound `CS(=O)(=O)NCc1cn2c(n1)CN(C(=O)c1ccc[nH]1)CC2`, the Percent Effect was 2.29%.

Consider `O=C(CCNS(=O)(=O)c1ccccc1)NCc1ccoc1`, for which the Percent Effect is 12.9%.

As to `O=C(NCc1ccc(-n2cncn2)nc1)c1ccoc1`, the Percent Effect turned out to be 3.65%.

Turning to `Cn1ccnc1CN1CCC2(CC(=O)N(c3cccc(F)c3)C2)C1` (centres undefined), the Percent Effect stood at 6.27%.

As for `CC(C)c1nc2n(n1)CC(NCc1nc(-c3cccnc3)no1)CC2` (centres undefined), the Percent Effect was -3.81%.

For `O=C(NCc1nnc2n1CCCC2)N1CCc2ccccc2C1`, the Percent Effect was 4.93%.

Consider `Cc1oc(C)c(C(=O)N2CCCN(Cc3cscn3)CC2)c1C`, for which the Percent Effect turned out to be 14.5%.

Regarding `COc1c(CNC2CCN(C(=O)C3CC3)CC2)c(C(C)C)nn1C`, the Percent Effect is 15.4%.

Consider `CN(C)C(=O)c1ccc(CNC(=O)NCCN(C)C2CCCC2)cc1`, for which the Percent Effect was 22.8%.

Turning to `CC(C(=O)N1CCCN(Cc2ccc(C#N)cc2)CC1)n1ccnc1` (centres undefined), the Percent Effect stood at 29.1%.

As for `CCOc1ccccc1C(CC(=O)Nc1ccc(C)cn1)NC(C)=O` (centres undefined), the Percent Effect was 4.19%.

For the compound `CC(C)COC(C)C(=O)NCc1ccc(OC(C)C)nc1` (centres undefined), the Percent Effect was -12.7%.

Consider `O=C(CNCCn1cccn1)NCC1(c2ccccc2)CC1`, for which the Percent Effect was found to be 7.94%.

Turning to `O=C(NC1CCC1)[C@@H]1C[C@@H]2CCN(Cc3cccs3)C[C@@H]2O1`, the Percent Effect was 28.3%.

On to `CN(C)CC1(O)CCN(S(=O)(=O)c2ccc(F)cc2)C1` (centres undefined), for which the Percent Effect was found to be 10.1%.

Take `Cc1ncsc1-c1nnc(C2CCN(Cc3ccc(F)cc3)CC2)o1`: the Percent Effect is -6.87%.

On to `Cc1ncc(CN(C)CC2CCCN2c2cccnn2)s1` (centres undefined), for which the Percent Effect was 0.297%.

Regarding `CN(C)CCn1c(=O)oc2ccc(NC(=O)CC(C)(C)C)cc21`, the Percent Effect amounted to 5.54%.

Consider `O=C(NCC(O)c1ccccc1Cl)c1cccc(-n2cnnn2)c1` (centres undefined), for which the Percent Effect came out at 24.8%.

For `COCC(NC(=O)c1cnn(C)c1)c1cccc(C(F)(F)F)c1` (centres undefined), the Percent Effect is -1.62%.

For the compound `CC(C)c1nc(C2CCCN2Cc2ccno2)no1` (centres undefined), the Percent Effect came out at 14.5%.

For the compound `CN1CCN(Cc2cscn2)CC(C(=O)N(C)C)C1` (centres undefined), the Percent Effect came out at 5.65%.

With `N#Cc1ccc(CN2CCN(C(=O)C3CCC3)[C@@H]3CS(=O)(=O)C[C@@H]32)cc1`, the Percent Effect was 14.4%.

In the case of `O=C(NC1CC1)[C@@H]1CCO[C@@H]2CCN(Cc3ccsc3)C[C@H]21`, the Percent Effect was determined as 3.93%.

Take `COC1CCN(C(=O)c2c(Cl)c3ccccc3n2C)CC1`: the Percent Effect is -7.49%.

As to `OC(CN1CCOCC1)c1ccc(OC(F)(F)F)cc1` (centres undefined), the Percent Effect turned out to be 1.68%.

On to `CCOCCN1CCN(Cc2nc(C3CC3)no2)CC1CC` (centres undefined), for which the Percent Effect amounted to 2.26%.

In the case of `CCOC(CC)C(=O)NCCC(=O)N1CCN(c2ncccn2)CC1` (centres undefined), the Percent Effect came out at 0.555%.

Regarding `CN(Cc1ccsc1)C(=O)c1cc2c([nH]c1=O)CCCC2=O`, the Percent Effect was determined as 3%.

With `CC(C)CCN1CN=C(NS(=O)(=O)c2ccc(F)cc2)NC1`, the Percent Effect is -4.88%.

For `COCCN1C[C@@H]2CCCO[C@@H]2[C@H](N(C)Cc2ccco2)C1`, the Percent Effect worked out at 16.7%.

`CN(Cc1cnn(C)c1)C(=O)NC1CCN(c2ncccn2)CC1`: the Percent Effect was 25.2%.

For `Cc1nc(C2CCCN2CC(=O)N2CCCc3ccccc32)no1` (centres undefined), the Percent Effect was found to be 6.64%.
